Results published in the supplement of paper PMC3545927.
The list shows a part of the results. How many sequences the whole screen found active is unknown.

Target: furin, P09958
Assay: furin cleavage Z-score vs untreated control; higher = more cleavage, active = 3.5 or more, inactive = 1 or less, 8 variable residues between constant flanks
In short: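 In 50 mM HEPES pH 7.5 with CaCl2 and NaCl, purified furin was incubated with bead-anchored 8-mer peptide–cDNA fusions at 1:10 enzyme:substrate in 0.01 ml. Incubation times were 7.5, 15 and 30 min. DNA set free by cleavage was adapter-tagged by PCR and sequenced, with read counts taken as abundance. Log counts relative to furin-free reactions, after lowess adjustment and median absolute deviation scaling, form the cleavage Z-score.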

Sequence of furin, P09958 (P09958 whole entry): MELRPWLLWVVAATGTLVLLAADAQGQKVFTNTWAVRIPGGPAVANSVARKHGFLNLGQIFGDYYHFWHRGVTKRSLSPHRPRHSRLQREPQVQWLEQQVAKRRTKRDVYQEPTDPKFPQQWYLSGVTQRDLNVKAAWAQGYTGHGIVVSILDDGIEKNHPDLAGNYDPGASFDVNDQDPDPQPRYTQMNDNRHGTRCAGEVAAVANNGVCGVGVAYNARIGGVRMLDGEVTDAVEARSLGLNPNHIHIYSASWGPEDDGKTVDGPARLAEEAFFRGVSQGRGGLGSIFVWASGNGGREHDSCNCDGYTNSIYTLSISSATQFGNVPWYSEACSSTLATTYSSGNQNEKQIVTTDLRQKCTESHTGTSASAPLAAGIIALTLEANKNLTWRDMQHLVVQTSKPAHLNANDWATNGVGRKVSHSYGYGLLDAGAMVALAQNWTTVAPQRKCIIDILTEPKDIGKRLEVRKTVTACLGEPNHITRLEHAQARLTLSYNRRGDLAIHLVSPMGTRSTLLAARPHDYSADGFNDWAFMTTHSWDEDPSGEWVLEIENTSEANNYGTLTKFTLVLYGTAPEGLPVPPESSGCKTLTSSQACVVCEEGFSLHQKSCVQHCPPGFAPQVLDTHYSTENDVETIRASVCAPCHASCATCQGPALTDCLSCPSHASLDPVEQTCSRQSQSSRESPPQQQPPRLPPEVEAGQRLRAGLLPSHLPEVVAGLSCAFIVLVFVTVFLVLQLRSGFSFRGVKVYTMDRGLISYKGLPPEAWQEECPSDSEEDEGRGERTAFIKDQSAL

| Sequence | furin cleavage Z-score (7.5 min) | furin cleavage Z-score (15 min) | furin cleavage Z-score (30 min) |
| --- | --- | --- | --- |
| CAENLVILNAAGNASASA [HC535] | -0.56 (inactive) | -1.45 (inactive) | 0.00797 (inactive) |
| CAVNQRVRRAAGNASASA [FS-735] | 10 (active) | 8.42 (active) | 8.51 (active) |
| CAADPRVRRAAGNASASA [FS-1298] | 10.1 (active) | 8.47 (active) | 8.31 (active) |
| CAQKKRGGTAAGNASASA [WN2] | -0.625 (inactive) | -0.389 (inactive) | 0.122 (inactive) |
| CAADARVCSCAGNASASA [HC524] | 0.17 (inactive) | -2.96 (inactive) | -3.71 (inactive) |
| CALLQRKKKLAGNASASA [FS-823] | 0.0701 (inactive) | 0.355 (inactive) | -0.31 (inactive) |
| CALIPRVRRAAGNASASA [FS-608] | 9.17 (active) | 10.3 (active) | 8.48 (active) |
| CAADPRTWRSAGNASASA [FS-741] | -0.983 (inactive) | 1.45 | -0.478 (inactive) |
| CALLQRVRRAAGNASASA [FS-1360] | 3.77 (active) | 3.58 (active) | 3.76 (active) |
| CAAGVQEDAAAGNASASA [HC1534] | 0.273 (inactive) | -0.401 (inactive) | -1.13 (inactive) |
| CAEKPCHRPSAGNASASA [HC2334] | -0.309 (inactive) | 0.292 (inactive) | 0.19 (inactive) |
| CADRMEECSQAGNASASA [HC1813] | 0.635 (inactive) | -0.476 (inactive) | -0.0128 (inactive) |
| CARSIKSVPEAGNASASA [FS-1927] | 0.273 (inactive) | -0.944 (inactive) | 0.475 (inactive) |
| CARWNRFAMIAGNASASA [FS-2200] | 0.704 (inactive) | -0.675 (inactive) | -0.478 (inactive) |
| CARSARSAPEAGNASASA [FS-2377] | 7.91 (active) | 9.89 (active) | 6.92 (active) |
| CARTWRSVPEAGNASASA [FS-2528] | 0.349 (inactive) | 0.625 (inactive) | 1.35 |
| CARWPRSDPEAGNASASA [FS-1807] | 2.83 | 2.73 | 4.21 (active) |
| CARSARSVARAGNASASA [FS-3075] | 5.33 (active) | 7.5 (active) | 6.53 (active) |
| CASTWCSAHLAGNASASA [HC2508] | 0.983 (inactive) | 0.815 (inactive) | 0.802 (inactive) |
| CAMILMTHFFAGNASASA [HC1582] | -0.371 (inactive) | -0.697 (inactive) | -2.29 (inactive) |
| CAHCTTPCSGAGNASASA [HC1955] | -1.08 (inactive) | -1.68 (inactive) | 0.655 (inactive) |
| CAEQVVCCSMAGNASASA [HC2142] | -0.416 (inactive) | -0.852 (inactive) | 2.1 |

| Sequence | furin cleavage Z-score (7.5 min) | furin cleavage Z-score (15 min) | furin cleavage Z-score (30 min) |
| --- | --- | --- | --- |
| CAKCDELAAKAGNASASA [HC860] | 1.37 | 1.03 | -0.237 (inactive) |
| CAPEKRAKRGAGNASASA [FS-1044] | 10.2 (active) | 9.94 (active) | 7.39 (active) |
| CAGHQREKRGAGNASASA [FS-428] | 11.3 (active) | 13.2 (active) | 10.6 (active) |
| CAKVKREAEKAGNASASA [FS-1674] | 5.11 (active) | 4.39 (active) | 5.05 (active) |
| CAPEKRSVFAAGNASASA [FS-2874] | -0.508 (inactive) | -0.764 (inactive) | -1.36 (inactive) |
| CAKVKREKRGAGNASASA [FS-454] | 11.2 (active) | 10.5 (active) | 9.94 (active) |
| CAEPPEAKRGAGNASASA [FS-1117] | 0.349 (inactive) | -1.82 (inactive) | -0.871 (inactive) |
| CARQKKLAEKAGNASASA [FS-2585] | 0.116 (inactive) | -2.1 (inactive) | 0.509 (inactive) |
| CASVSREDRGAGNASASA [FS-1491] | -0.464 (inactive) | -0.739 (inactive) | -0.69 (inactive) |
| CAPKPCGIVPAGNASASA [HC406] | 0.0213 (inactive) | 0.68 (inactive) | 1.33 |
| CAESKRLVDTAGNASASA [FS-1880] | -0.698 (inactive) | 0.318 (inactive) | 0.434 (inactive) |
| CAEVVTSTTVAGNASASA [HC2238] | -0.88 (inactive) | -1.41 (inactive) | 0.307 (inactive) |
| CAQRNLKKRGAGNASASA [FS-914] | 10.1 (active) | 13.1 (active) | 11.1 (active) |
| CARQPRSNGDAGNASASA [FS-2292] | 0.463 (inactive) | -0.49 (inactive) | 1.56 |
| CALRNRLFRGAGNASASA [FS-359] | 0.887 (inactive) | 1.52 | -0.676 (inactive) |
| CAGFDRKKRGAGNASASA [FS-238] | 9.36 (active) | 9.95 (active) | 8.88 (active) |
| CAKVKRSQGDAGNASASA [FS-1985] | 3.98 (active) | 3.48 | 3.75 (active) |
| CALHKRQVGDAGNASASA [FS-1675] | -0.324 (inactive) | -0.439 (inactive) | 0.074 (inactive) |
| CALRTREKRGAGNASASA [FS-549] | 7.16 (active) | 7.31 (active) | 5.83 (active) |
| CATTPHSGSWAGNASASA [HC49] | -0.934 (inactive) | -0.777 (inactive) | -0.65 (inactive) |
| CAEDRDRSELAGNASASA [HC488] | 0.995 (inactive) | 1.63 | 0.694 (inactive) |
| CARTPCSAHLAGNASASA [HC2473] | 0.852 (inactive) | -0.775 (inactive) | 2.15 |
